# Measured values reported in PubChem BioAssay (Tox21).
# Results filed as inconclusive are left out. A call without a number means that no potency is given here. Active and inactive are the calls of the source. Calls come from the whole dose curve.
# Target: Progesterone receptor (Homo sapiens) (UniProt P06401)
# Experiment: qHTS assay to identify small molecule agonists of the progesterone receptor (PR) signaling pathway (AID 1346784); note: nearly all actives have a fitted effect of over 30% in size
# Conditions: PR-UAS-bla HEK293T, beta-lactamase FRET ratio, 16 h; series mostly up to 92.4 µM
# From the text: U.S. Tox21 Program National Center for Advancing Translational Sciences [NCATS] NIH Chemical Genomics Center [NCGC] U.S. Environmental Protection Agency [EPA] National Institutes of Environmental Health Sciences [NIEHS] National Toxicology Program [NTP] U.S. Food and Drug Administration [FDA] […] Endocrine disrupting chemicals (EDCs) and their interactions with steroid hormone receptors like PR causes disruption of normal endocrine function. To identify the compounds that activate PR signaling, a PR-UAS-bla GripTite cell line i.e. PR-UAS-bla HEK 293T (Invitrogen, Carlsbad, CA, USA) containing a beta-lactamase reporter gene under the control of an Upstream Activator Sequence (UAS) was used to screen Tox21 10K compound library.
# Tox21 Assay Protocol Summary: PR-UAS-bla HEK 293T cells were dispensed at 3,000 cells/5 uL of assay medium containing 2% charcoal stripped FBS per well into black wall/clear-bottom 1536-well plates using a Multidrop Combi (ThermoFisher Scientific, Waltham, MA) dispenser. After the assay plates were incubated at a 37C and 5% CO2 for 6hr, 23 nL of compounds dissolved in DMSO, positive controls or DMSO only was transferred to the assay plate by a Pintool station (Kalypsys, San Diego, CA). The plates were incubated at 37C and 5% CO2 for 16hr. Then 1 uL of LiveBLAzer B/G FRET substrate was added using a BioRAPTR FRD (Flying Reagent Dispenser, Aurora Discovery, San Diego, CA). After the plates were incubated at room temperature for 2 hours, fluorescence intensity was measured by an Envision plate reader (PerkinElmer, Shelton, CT).
# Potency is the fitted concentration of half-maximal effect.
# Sequence of Progesterone receptor (Homo sapiens) (P06401 whole entry, looked up): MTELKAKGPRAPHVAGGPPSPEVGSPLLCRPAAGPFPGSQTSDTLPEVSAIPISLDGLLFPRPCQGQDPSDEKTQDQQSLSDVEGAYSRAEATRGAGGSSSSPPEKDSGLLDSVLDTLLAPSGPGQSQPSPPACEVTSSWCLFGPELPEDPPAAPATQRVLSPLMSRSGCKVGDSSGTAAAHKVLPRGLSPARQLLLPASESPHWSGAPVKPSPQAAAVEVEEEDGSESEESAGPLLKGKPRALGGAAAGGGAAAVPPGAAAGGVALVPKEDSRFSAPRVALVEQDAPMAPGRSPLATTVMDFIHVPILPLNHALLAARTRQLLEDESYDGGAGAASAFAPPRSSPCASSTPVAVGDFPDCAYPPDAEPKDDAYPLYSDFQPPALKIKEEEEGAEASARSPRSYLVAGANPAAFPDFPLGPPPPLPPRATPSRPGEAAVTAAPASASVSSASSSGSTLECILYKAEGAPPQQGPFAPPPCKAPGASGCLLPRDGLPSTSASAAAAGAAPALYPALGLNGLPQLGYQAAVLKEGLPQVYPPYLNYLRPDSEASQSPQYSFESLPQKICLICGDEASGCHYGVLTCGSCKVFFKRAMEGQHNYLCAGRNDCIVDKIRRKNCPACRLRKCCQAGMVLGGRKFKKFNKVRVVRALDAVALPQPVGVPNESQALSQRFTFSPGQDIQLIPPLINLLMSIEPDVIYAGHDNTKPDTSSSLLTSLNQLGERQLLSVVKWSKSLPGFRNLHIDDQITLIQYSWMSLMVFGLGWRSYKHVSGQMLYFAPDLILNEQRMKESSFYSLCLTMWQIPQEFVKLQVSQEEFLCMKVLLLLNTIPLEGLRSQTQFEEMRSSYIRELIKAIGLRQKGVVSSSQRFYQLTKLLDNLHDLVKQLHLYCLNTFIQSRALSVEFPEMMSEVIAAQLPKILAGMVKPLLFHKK
row,SMILES,Potency
1,CCn1cc(C(=O)O)c(=O)c2cc(F)c(N3CCNCC3)cc21,inactive
2,COc1cc(N)c(Cl)cc1C(=O)NC1CCN(CCCOc2ccc(F)cc2)CC1OC (stereo not given),inactive
3,CC(=O)Nc1ccc(C)cc1C,inactive
4,Clc1ccc(Nc2nnc(Cc3ccncc3)c3ccccc23)cc1,inactive
5,Cc1cccc(O)c1N,inactive
6,CCCCCCNC(=O)n1cc(F)c(=O)[nH]c1=O,inactive
7,Nc1ccc(N=Nc2ccccc2)c(N)c1,inactive
8,O=C(OC(=O)c1ccccc1)c1ccccc1,inactive
9,CC(=O)c1ccc([N+](=O)[O-])cc1,inactive
10,CN1C(=O)c2ccccc2C1=O,1.09 µM (active)
11,O=C(O)CCCCCCCCCCCBr,inactive
12,C[C@@H]1CN(CCCn2c3ccccc3c3ccccc32)C[C@H](C)N1,inactive
13,CCCCCCCCC(CCCCCC)C(=O)O (stereo not given),inactive
14,C/C=C(/C(=C/C)c1ccc(O)cc1)c1ccc(O)cc1,inactive
15,COc1ncnc(NS(=O)(=O)c2ccc(N)cc2)c1OC,inactive
16,O=[N+]([O-])c1ccc(Nc2ccc(Nc3ccccc3)c(S(=O)(=O)O)c2)c([N+](=O)[O-])c1,inactive
17,COC(=O)CCS,inactive
18,Oc1cccc(O)c1O,inactive
19,COC(=O)[C@H]1[C@H]2C[C@@H]3c4[nH]c5cc(OC)ccc5c4CCN3C[C@H]2C[C@@H](OC(=O)/C=C/c2ccc(O)c(OC)c2)[C@@H]1OC,inactive
20,c1ccc2c(c1)CCc1ccccc1N2,inactive

row,SMILES,Potency
1,CCC1(CO)COCOC1,inactive
2,CN1C(=O)OC(C)(C)C1=O,inactive
3,CC(C)=CCC/C(C)=C/CC/C(C)=C/CCC(=O)OC/C=C(\C)CCC=C(C)C,inactive
4,O=C(/C=C/c1ccc(O)c(O)c1)O[C@@H]1C[C@@](OC(=O)/C=C/c2ccc(O)c(O)c2)(C(=O)O)C[C@@H](O)[C@@H]1O,inactive
5,O=C1c2ccccc2C(=O)C1c1nc2ccccc2c(Br)c1O,inactive
6,c1csc(SSc2cccs2)c1,inactive
7,CCC(C)COC(=O)CC(C)C (stereo not given),inactive
8,O=C(O)C[C@H](NC(=O)OCc1ccccc1)C(=O)O,inactive
9,Cc1[nH]cnc1CN1CCc2c(c3ccccc3n2C)C1=O,inactive
10,CN(C)CCN1C(=O)c2ccccc2N(C)c2ccccc21,inactive
11,CCC(C)COC(C)=O (stereo not given),inactive
12,C[C@]12CC[C@@H]3c4ccc(O)cc4CC[C@H]3[C@@H]1CC[C@@H]2OC(=O)CCC1CCCC1,inactive
13,CN1CCCC(n2nc(Cc3ccc(Cl)cc3)c3ccccc3c2=O)CC1 (stereo not given),inactive
14,Clc1cc(Cl)nc(Cl)n1,inactive
15,CCCCCC#CC(=O)OC,inactive
16,CC(O)c1ccccc1 (stereo not given),inactive
17,CC1(C)S[C@@H]2[C@H](NC(=O)C(c3ccccc3)S(=O)(=O)O)C(=O)N2[C@H]1C(=O)O (stereo not given in full),inactive
18,Oc1c(I)cc(I)c2cccnc12,inactive
19,CC(CCC(=O)O)C(=O)O (stereo not given),inactive
20,O=C(OCC(O)CO)c1ccccc1Nc1ccnc2cc(Cl)ccc12 (stereo not given),inactive
